Experimental data: PubChem BioAssay (NCATS)
Results filed as inconclusive are left out. A call without a number means that no potency is given here. Active and inactive are the calls of the source. The call rests on the fitted dose curve; in most records, active means well fitted cell-killing curve with a large enough effect; inconclusive means small, poorly fitted or top-dose-only effect, or effect the other way; inactive means flat fitted curve, though single readings scatter.

system: Es-2; experiment: Primary qHTS to identify gynecologic anti-cancer compounds using libraries of approved drugs and bioactive compounds (AID 1345084); conditions: Gynecologic cancer cell panel viability, ATPlite luminescence, 48 h; series mostly up to 57.5 µM; further: nearly all actives have a fitted effect of over 55% in size
Method in brief: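 Measured: luminescence after ATPlite addition (15 min, RT). Exposure: 48 h, 37 C, 5% CO2.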

Q: With COC(=O)/C=C/C12COC(C)(C)C1C(O)C(OC(C)=O)C1(C)C2CCC2(C)C(c3ccoc3)OC(=O)C3OC321 (stereo not drawn) as the compound, how does the Potency read?
A: inactive

Q: For CC1CC(=O)C2=C(CCC3(O)C(O)c4c(O)cccc4C(=O)C23O)C1 (stereo not drawn), which Potency is on record?
A: inactive

Q: Which Potency does the source give for COC(=O)c1ccccc1O[C@@H]1O[C@H](CO)[C@@H](O)[C@H](O)[C@H]1O[C@@H]1O[C@@H](C)[C@H](O)[C@@H](O)[C@H]1O here?
A: inactive

Q: CCc1ccc(Cc2ccc3c(c2)[C@]2(OC3)O[C@H](CO)[C@@H](O)[C@H](O)[C@H]2O)cc1 was tested. Which Potency did it give?
A: inactive

Q: With OC[C@H]1O[C@@H](Oc2ccccc2)[C@H](O)[C@@H](O)[C@@H]1O as the compound, how does the Potency read?
A: inactive

Q: Which Potency does the source give for COc1cc2c(cc1OC)CC(=O)N(CCCNC[C@H]1Cc3cc(OC)c(OC)cc31)CC2 here?
A: inactive

Q: Which Potency does the source give for COc1cc(O)c([C@@H](CC(=O)N2CC(C)CC(C)C2)c2ccc3c(c2)OCO3)c(OC)c1 (stereo partly drawn) here?
A: inactive

Q: How did the Potency turn out when C=CC/C=C\C/C=C\CCCCCCCc1cccc(O)c1C(=O)O was run?
A: inactive

Q: How did the Potency turn out when Cc1ccc(-c2ccc3c(ccc4sc5c(c43)NC[C@@H](C)NC5=O)n2)cn1 was run?
A: inactive

Q: With C[C@@H]1C(=O)OC[C@H]2C(C(=O)O)=C[C@@H]3CC(C)(C)C[C@]312 as the compound, how does the Potency read?
A: inactive

Q: How did the Potency turn out when C[C@H]1CC(=O)Nc2cccc(-c3cnn(C(C)(C)C)c3)c2N1 was run?
A: inactive

Q: COC(=O)C(C)C1CCC2(C)C(=O)C=CC(C)(O)C2C1O (stereo not drawn) was tested. Which Potency did it give?
A: inactive

Q: How did the Potency turn out when CC(=O)O[C@@H]1[C@@H](OC(=O)/C=C/c2ccccc2)[C@@H](OC(C)=O)[C@H](O[C@H]2[C@@H]3C=CO[C@@H](O[C@@H]4O[C@H](CO)[C@@H](O)[C@H](O)[C@H]4O)[C@@H]3[C@@]3(CO)O[C@@H]23)O[C@H]1C was run?
A: inactive
